In PubChem BioAssay (Tox21):
Values joined by “and” are separate entries in the source; they are usually repeats but may differ in a detail not shown here. Equal entries are not always repeated. Inconclusive results are not listed. Where a call stands in place of a potency, no number is given. Some compounds were tested as several samples or in several runs, with calls that do not always agree. Active and inactive are the calls of the source. The call rests on the fitted dose curve.

Biological target: Retinoic acid receptor RXR-alpha (Homo sapiens) (UniProt P19793)
Sequence (P19793 whole entry, looked up): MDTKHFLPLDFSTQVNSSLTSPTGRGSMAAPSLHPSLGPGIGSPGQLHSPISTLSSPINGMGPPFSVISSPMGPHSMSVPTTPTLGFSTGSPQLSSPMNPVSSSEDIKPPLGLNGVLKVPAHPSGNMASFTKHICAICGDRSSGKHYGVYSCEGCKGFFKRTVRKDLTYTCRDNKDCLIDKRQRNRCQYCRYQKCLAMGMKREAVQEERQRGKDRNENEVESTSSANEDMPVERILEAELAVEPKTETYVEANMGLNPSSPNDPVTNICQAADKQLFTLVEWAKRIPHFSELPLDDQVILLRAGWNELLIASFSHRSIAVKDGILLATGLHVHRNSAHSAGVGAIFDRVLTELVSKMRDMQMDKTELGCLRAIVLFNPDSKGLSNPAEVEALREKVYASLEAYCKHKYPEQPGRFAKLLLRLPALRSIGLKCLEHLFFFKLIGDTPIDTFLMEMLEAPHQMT
Test: qHTS assay to identify small molecule agonists of the RXR signaling pathway (AID 1159527); further: nearly all actives have a fitted effect of over 35% in size
Settings: HEK293T RXRa-UAS-bla, beta-lactamase ratio, 16 h; series mostly up to 76.8 µM
Excerpt: U.S. Tox21 Program National Center for Advancing Translational Sciences [NCATS] NIH Chemical Genomics Center [NCGC] U.S. Environmental Protection Agency [EPA] National Institutes of Environmental Health Sciences [NIEHS] National Toxicology Program [NTP] U.S. Food and Drug Administration [FDA] Tox21 Assay Overview: The Retinoid X receptor (RXR), a nuclear hormone receptor expressed in liver, spleen, placenta, epidermis, central nervous system. These receptors are able to form homo and heterodimers with other nuclear receptors and due to this heterodimerizing ability, RXR functions as master regulators producing diverse physiological effects. Three subtypes of RXR exist; alpha, beta and gamma. Retinoid X receptor alpha (RXR-alpha) has potential roles in metabolic signaling pathways, skin alopecia, dermal cysts, cardiac development, insulin sensitization etc. Therefore screening environmental chemicals on RXR-alpha signaling can be used for the studies focused on such therapeutic applications. For quantification of RXR-alpha ligands signaling, GeneBLAzer RXR alpha-UAS-bla HEK 293T (Life Technologies, Carlsbad, CA) cells containing a beta-lactamase reporter-gene under control of Retinoid X receptor-alpha response element were used to screen Tox21 10K library.
Tox21 Assay Protocol Summary: RXR-alpha HEK 293T cells were dispensed at 2,000 cells/6 uL of assay medium containing 2% charcoal-stripped FBS using a Multidrop Combi (ThermoFisher Scientific, Waltham, MA) dispenser. The assay was performed in black wall/clear-bottom 1536-well plates (Greiner Bio-One North America Inc. Monroe, NC). 9-cis retinoic acid was used as a positive control in the agonist mode screen. After the assay plates were incubated at 37 C and 5% CO2 for 5 hr, 23 nL of compounds dissolved in DMSO, positive controls or DMSO only were transferred to the assay plate by a Pintool station (Kalypsys, San Diego, CA). The assay plates were incubated at 37 C and 5% CO2 for 16 hr. One uL of LiveBLAzer B/G FRET substrate (Life Technologies) was added using a Flying Reagent Dispenser (Aurora Discovery, San Diego, CA) and the plates were incubated at room temperature for 2 hr. Fluorescence intensity (405 nm excitation, 460/530 nm emission) was measured using an Envision plate reader (PerkinElmer, Shelton, CT).
Potency means the concentration at half of the fitted maximal effect.

**Q.** How did the Potency turn out when `CCC[N+]1(C)CCCC1` was run?
**A.** inactive

**Q.** With `O=C(O)c1ccccc1O` as the compound, how does the Potency read?
**A.** inactive

**Q.** Which Potency does the source give for `OCCOc1ccccc1` here?
**A.** inactive

**Q.** For `C=CCOC(Cn1ccnc1)c1ccc(Cl)cc1Cl` (stereo not given), which Potency is on record?
**A.** inactive

**Q.** How did the Potency turn out when `Nc1ccc(Cl)cc1` was run?
**A.** 8.71 µM (active) and inactive

**Q.** Which Potency does the source give for `CCCCCCCCCCCCn1cc[n+](C)c1` here?
**A.** inactive

**Q.** Which Potency does the source give for `CCNc1nc(Cl)nc(NCC)n1` here?
**A.** inactive and 12.2 µM (active)

**Q.** `CNC` was tested. Which Potency did it give?
**A.** inactive

**Q.** `CCCC[n+]1ccccc1C` was tested. Which Potency did it give?
**A.** inactive

**Q.** With `Cc1cc(Cl)ccc1N` as the compound, how does the Potency read?
**A.** inactive

**Q.** `CCCn1cc[n+](C)c1` was tested. Which Potency did it give?
**A.** inactive

**Q.** `CC[n+]1ccccc1` was tested. Which Potency did it give?
**A.** inactive

**Q.** How did the Potency turn out when `O=C(O)C(Cl)Cl` was run?
**A.** inactive and 3.09 µM (active)

**Q.** `Nc1ccc(-c2ccc(N)c(Cl)c2)cc1Cl` was tested. Which Potency did it give?
**A.** inactive

**Q.** Which Potency does the source give for `N#CS` here?
**A.** inactive

**Q.** How did the Potency turn out when `O=S(=O)(O)O` was run?
**A.** inactive

**Q.** For `CCCC[n+]1ccc(C)cc1`, which Potency is on record?
**A.** inactive

**Q.** `O=c1nc(O)n(Cl)c(=O)n1Cl` was tested. Which Potency did it give?
**A.** inactive

**Q.** `C[N+](C)(C)Cc1ccccc1` was tested. Which Potency did it give?
**A.** inactive

**Q.** For `CC[N+](CC)(CC)CC`, which Potency is on record?
**A.** inactive

**Q.** With `CN(C)[C@@H]1C(=O)C(C(N)=O)=C(O)[C@@]2(O)C(=O)C3=C(O)c4c(O)cccc4[C@@](C)(O)[C@H]3[C@H](O)[C@@H]12` as the compound, how does the Potency read?
**A.** inactive

**Q.** Which Potency does the source give for `O=C(O)C(Cl)(Cl)Cl` here?
**A.** inactive

**Q.** For `CC(Cl)(Cl)C(=O)O`, which Potency is on record?
**A.** inactive

**Q.** With `C[C@]12CCC(=O)C=C1CC[C@@H]1[C@@H]2CC[C@]2(C)C(=O)CC[C@@H]12` as the compound, how does the Potency read?
**A.** inactive

**Q.** `COP(=O)(OC)OC=C(Cl)Cl` was tested. Which Potency did it give?
**A.** inactive

**Q.** How did the Potency turn out when `CCCCCCn1cc[n+](C)c1` was run?
**A.** inactive

**Q.** With `CCCCCCCCCCCC(=O)O` as the compound, how does the Potency read?
**A.** 55.1 µM (active) and 63 µM (active)

**Q.** `Nc1ccc(-c2ccc(N)cc2)cc1` was tested. Which Potency did it give?
**A.** inactive

**Q.** For `Oc1ccccc1-c1ccccc1`, which Potency is on record?
**A.** inactive

**Q.** With `CCCCCC[n+]1ccccc1` as the compound, how does the Potency read?
**A.** inactive

**Q.** With `Cc1cc(-c2ccc(N)c(C)c2)ccc1N` as the compound, how does the Potency read?
**A.** inactive

**Q.** `CC(=O)O` was tested. Which Potency did it give?
**A.** inactive

**Q.** With `CC[N+]1(C)CCCC1` as the compound, how does the Potency read?
**A.** inactive

**Q.** How did the Potency turn out when `COCC(=O)N(c1c(C)cccc1C)C(C)C(=O)OC` (stereo not given) was run?
**A.** inactive

**Q.** With `CCC[N+]1(C)CCCCC1` as the compound, how does the Potency read?
**A.** inactive

**Q.** How did the Potency turn out when `O=C(O)c1nc(Cl)ccc1Cl` was run?
**A.** inactive

**Q.** For `O=P1(N(CCCl)CCCl)NCCCO1` (stereo not given), which Potency is on record?
**A.** inactive

**Q.** `Nc1ccccc1` was tested. Which Potency did it give?
**A.** inactive

**Q.** Which Potency does the source give for `CCCC[N+]1(C)CCCC1` here?
**A.** inactive

**Q.** How did the Potency turn out when `COP(=O)(OC)C(O)C(Cl)(Cl)Cl` (stereo not given) was run?
**A.** inactive
